# From publication PMC7862700, “An all-to-all approach to the identification of sequence-specific readers for epigenetic DNA modifications on cytosine”
# Key:
# Assay in all cases: DAPPL (digital affinity profiling via proximity ligation, sequencing); 10 mM Tris-HCl pH 7.5, 50 mM NaCl, 1 mM DTT, 4% glycerol, room temperature, 30 min; GST-TFs on glutathione beads, 16-mer random dsDNA library, 0.1% formaldehyde crosslink after washing; high values mean tight binding
# FLI1 = biological target: T1, FLI1 (Homo sapiens, UniProt Q01543 1-452); details: protein: recombinant; tags: N-terminal GST; dsDNA, one strand shown
# T1 sequence: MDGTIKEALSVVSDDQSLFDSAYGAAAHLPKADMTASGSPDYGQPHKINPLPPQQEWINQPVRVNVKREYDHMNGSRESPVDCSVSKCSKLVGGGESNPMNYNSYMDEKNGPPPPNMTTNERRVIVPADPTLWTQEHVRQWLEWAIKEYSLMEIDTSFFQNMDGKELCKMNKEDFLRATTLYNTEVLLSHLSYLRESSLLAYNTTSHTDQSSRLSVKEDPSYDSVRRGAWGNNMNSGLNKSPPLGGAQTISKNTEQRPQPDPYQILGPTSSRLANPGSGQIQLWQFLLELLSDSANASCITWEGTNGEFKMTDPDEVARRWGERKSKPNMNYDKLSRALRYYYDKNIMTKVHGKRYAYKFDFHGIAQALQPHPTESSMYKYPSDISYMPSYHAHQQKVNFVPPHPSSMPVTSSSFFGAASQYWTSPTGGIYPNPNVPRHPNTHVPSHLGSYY
# Method in brief: (§1)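 Each value of binding signal is a hexamer's read frequency for a factor divided by the same hexamer's frequency in the tag-only sample. Barcoded, bead-captured GST fusions of human transcription factors made in yeast were pooled with that sample and incubated with 200 nmole of a random double-stranded 16-mer DNA library in Tris/NaCl/DTT/glycerol buffer at room temperature for 30 min. Washing, 0.1% formaldehyde crosslinking, proximity ligation, PCR and Illumina NextSeq500 sequencing followed.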
# ELK1 = biological target: T2, ELK1 (Homo sapiens, UniProt P19419 1-428); details: protein: recombinant; tags: N-terminal GST; dsDNA, one strand shown
# T2 sequence: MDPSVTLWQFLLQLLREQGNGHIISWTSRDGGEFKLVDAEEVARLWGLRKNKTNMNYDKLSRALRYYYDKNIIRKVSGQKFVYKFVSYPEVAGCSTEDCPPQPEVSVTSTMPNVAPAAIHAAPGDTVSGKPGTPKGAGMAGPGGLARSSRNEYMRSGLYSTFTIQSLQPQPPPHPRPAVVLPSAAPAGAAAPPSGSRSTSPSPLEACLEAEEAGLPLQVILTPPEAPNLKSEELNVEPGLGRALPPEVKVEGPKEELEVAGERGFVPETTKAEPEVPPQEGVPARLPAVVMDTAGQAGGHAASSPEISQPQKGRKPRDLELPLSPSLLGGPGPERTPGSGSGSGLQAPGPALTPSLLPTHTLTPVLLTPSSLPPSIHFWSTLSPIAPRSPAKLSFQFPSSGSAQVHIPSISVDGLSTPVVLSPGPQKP
# Method in brief: as §1
# GABPA = biological target: T3, GABPA (Homo sapiens, UniProt Q06546 1-454); details: protein: recombinant; tags: N-terminal GST; dsDNA, one strand shown
# T3 sequence: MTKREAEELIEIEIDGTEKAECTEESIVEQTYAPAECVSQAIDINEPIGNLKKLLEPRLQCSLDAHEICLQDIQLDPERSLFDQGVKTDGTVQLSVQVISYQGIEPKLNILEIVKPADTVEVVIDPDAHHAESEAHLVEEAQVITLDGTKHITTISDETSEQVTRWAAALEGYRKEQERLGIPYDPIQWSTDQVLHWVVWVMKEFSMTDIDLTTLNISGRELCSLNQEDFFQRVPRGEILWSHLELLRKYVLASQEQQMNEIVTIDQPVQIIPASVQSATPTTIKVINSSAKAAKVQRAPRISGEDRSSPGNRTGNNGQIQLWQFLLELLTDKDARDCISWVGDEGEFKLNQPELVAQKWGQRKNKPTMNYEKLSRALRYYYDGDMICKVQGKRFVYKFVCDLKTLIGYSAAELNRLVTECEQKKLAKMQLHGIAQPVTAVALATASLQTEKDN
# Method in brief: as §1
# ERG = biological target: T4, ERG (Homo sapiens, UniProt P11308 1-479); details: protein: recombinant; tags: N-terminal GST; dsDNA, one strand shown
# T4 sequence: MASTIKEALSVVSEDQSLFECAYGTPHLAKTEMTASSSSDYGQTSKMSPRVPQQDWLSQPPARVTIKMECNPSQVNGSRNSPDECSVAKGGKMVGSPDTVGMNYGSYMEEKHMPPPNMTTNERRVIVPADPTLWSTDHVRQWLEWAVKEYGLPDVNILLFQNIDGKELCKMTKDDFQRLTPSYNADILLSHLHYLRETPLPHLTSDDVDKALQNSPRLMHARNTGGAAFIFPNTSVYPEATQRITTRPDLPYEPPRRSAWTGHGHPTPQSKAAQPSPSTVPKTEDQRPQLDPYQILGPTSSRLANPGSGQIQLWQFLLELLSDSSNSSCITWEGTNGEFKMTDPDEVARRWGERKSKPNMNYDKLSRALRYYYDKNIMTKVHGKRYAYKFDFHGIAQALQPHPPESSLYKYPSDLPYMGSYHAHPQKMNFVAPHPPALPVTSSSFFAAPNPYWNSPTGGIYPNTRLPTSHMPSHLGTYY
# Method in brief: as §1
# ELF1 = ELF1 (Homo sapiens, UniProt P32519 1-619); details: protein: recombinant; tags: N-terminal GST; dsDNA, one strand shown
# Method in brief: as §1
# EHF = biological target: T5, EHF (Homo sapiens, UniProt Q9NZC4 1-300); details: protein: recombinant; tags: N-terminal GST; dsDNA, one strand shown
# T5 sequence: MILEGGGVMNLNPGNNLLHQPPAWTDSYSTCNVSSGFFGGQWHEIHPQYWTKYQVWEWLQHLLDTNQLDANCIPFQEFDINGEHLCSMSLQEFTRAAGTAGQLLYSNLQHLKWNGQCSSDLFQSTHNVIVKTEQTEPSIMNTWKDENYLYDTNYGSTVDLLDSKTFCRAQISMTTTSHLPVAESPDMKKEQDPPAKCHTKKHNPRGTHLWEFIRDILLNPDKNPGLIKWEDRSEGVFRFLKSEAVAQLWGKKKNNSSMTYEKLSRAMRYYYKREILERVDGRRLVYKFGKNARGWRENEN
# Method in brief: as §1
# SPI1 = SPI1 (Homo sapiens, UniProt P17947 1-270); details: protein: recombinant; tags: N-terminal GST; dsDNA, one strand shown
# Method in brief: as §1
# SPIB = SPIB (Homo sapiens, UniProt Q01892 1-262); details: protein: recombinant; tags: N-terminal GST; dsDNA, one strand shown
# Method in brief: as §1
# ELK3 = biological target: T6, ELK3 (Homo sapiens, UniProt P41970 1-407); details: protein: recombinant; tags: N-terminal GST; dsDNA, one strand shown
# T6 sequence: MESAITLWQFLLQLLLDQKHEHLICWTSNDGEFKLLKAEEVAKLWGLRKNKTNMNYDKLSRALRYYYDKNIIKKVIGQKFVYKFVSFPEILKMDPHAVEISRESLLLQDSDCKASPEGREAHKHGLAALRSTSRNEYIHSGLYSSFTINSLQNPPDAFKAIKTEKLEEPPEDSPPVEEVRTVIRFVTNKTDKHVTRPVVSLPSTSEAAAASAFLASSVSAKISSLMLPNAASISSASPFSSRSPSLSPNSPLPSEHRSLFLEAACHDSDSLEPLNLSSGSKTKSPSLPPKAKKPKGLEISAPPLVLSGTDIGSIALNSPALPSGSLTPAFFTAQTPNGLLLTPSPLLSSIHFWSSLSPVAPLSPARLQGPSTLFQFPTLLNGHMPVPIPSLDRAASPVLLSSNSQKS
# Method in brief: as §1
# FEV = biological target: T7, FEV (Homo sapiens, UniProt Q99581 1-238); details: protein: recombinant; tags: N-terminal GST; dsDNA, one strand shown
# T7 sequence: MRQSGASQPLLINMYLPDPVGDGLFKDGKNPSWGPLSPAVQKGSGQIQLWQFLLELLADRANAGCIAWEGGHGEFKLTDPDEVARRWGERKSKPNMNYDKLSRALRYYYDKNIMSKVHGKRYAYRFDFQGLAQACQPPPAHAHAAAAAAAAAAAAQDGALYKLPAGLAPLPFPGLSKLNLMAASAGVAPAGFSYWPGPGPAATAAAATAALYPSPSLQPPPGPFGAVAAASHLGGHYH
# Method in brief: as §1
# ETV5 = ETV5 (Homo sapiens, UniProt P41161 1-510); details: protein: recombinant; tags: N-terminal GST; dsDNA, one strand shown
# Method in brief: as §1
# HSF1 = HSF1 (Homo sapiens, UniProt Q00613 1-529); details: protein: recombinant; tags: N-terminal GST; chain copies: 3; dsDNA, one strand shown
# Method in brief: as §1
# SPIC = biological target: T8, SPIC (Homo sapiens, UniProt Q8N5J4 1-248); details: protein: recombinant; tags: N-terminal GST; dsDNA, one strand shown
# T8 sequence: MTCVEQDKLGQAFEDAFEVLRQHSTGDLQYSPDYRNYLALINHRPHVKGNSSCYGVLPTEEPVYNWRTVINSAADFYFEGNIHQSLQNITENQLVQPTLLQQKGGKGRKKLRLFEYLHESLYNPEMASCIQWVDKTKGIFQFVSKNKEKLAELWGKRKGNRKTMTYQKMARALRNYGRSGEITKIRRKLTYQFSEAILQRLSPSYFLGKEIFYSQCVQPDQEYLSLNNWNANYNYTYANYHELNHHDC
# Method in brief: as §1
# ELF4 = ELF4 (Homo sapiens, UniProt Q99607 1-663); details: protein: recombinant; tags: N-terminal GST; dsDNA, one strand shown
# Method in brief: as §1
# ELK4 = biological target: T9, ELK4 (Homo sapiens, UniProt P28324-2 1-405); details: protein: recombinant; tags: N-terminal GST; dsDNA, one strand shown
# T9 sequence: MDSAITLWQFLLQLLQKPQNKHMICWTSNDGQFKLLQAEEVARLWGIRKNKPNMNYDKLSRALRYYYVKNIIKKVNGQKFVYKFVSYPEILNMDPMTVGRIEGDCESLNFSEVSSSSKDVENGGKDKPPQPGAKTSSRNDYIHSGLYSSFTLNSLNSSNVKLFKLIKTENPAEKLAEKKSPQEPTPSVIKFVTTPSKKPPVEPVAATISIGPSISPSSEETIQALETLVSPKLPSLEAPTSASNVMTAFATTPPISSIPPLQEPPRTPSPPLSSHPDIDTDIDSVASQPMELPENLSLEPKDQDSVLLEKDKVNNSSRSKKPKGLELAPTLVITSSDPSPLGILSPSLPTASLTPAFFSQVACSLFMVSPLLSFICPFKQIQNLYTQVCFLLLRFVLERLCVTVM
# Method in brief: as §1
# ETV2 = biological target: T10, ETV2 (Homo sapiens, UniProt O00321 1-342); details: protein: recombinant; tags: N-terminal GST; dsDNA, one strand shown
# T10 sequence: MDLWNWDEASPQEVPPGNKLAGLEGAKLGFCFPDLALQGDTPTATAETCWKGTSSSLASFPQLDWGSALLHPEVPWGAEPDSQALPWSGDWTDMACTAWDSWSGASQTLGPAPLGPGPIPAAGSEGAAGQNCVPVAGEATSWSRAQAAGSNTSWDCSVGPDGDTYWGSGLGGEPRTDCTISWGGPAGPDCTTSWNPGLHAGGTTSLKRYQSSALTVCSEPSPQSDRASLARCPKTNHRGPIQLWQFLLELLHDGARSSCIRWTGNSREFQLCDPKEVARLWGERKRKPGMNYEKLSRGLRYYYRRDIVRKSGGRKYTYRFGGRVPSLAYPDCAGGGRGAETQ
# Method in brief: as §1
# ELF3 = biological target: T11, ELF3 (Homo sapiens, UniProt P78545 1-371); details: protein: recombinant; tags: N-terminal GST; dsDNA, one strand shown
# T11 sequence: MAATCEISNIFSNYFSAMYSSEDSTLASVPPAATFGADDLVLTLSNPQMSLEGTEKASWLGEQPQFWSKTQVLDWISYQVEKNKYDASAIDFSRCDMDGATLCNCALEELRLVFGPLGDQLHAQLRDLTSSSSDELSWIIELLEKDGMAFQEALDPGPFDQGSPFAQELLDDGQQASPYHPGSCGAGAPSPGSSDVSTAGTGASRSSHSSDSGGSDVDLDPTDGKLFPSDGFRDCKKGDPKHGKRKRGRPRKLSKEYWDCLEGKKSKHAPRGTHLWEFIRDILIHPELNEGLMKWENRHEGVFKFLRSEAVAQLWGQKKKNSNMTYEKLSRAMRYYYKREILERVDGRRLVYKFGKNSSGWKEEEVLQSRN
# Method in brief: as §1
# CRX = CRX (Homo sapiens, UniProt O43186 1-299); details: protein: recombinant; tags: N-terminal GST; dsDNA, one strand shown
# Method in brief: as §1
# ETV1 = ETV1 (Homo sapiens, UniProt P50549 1-477); details: protein: recombinant; tags: N-terminal GST; dsDNA, one strand shown
# Method in brief: as §1
# ELF1, sequence (P32519 whole entry): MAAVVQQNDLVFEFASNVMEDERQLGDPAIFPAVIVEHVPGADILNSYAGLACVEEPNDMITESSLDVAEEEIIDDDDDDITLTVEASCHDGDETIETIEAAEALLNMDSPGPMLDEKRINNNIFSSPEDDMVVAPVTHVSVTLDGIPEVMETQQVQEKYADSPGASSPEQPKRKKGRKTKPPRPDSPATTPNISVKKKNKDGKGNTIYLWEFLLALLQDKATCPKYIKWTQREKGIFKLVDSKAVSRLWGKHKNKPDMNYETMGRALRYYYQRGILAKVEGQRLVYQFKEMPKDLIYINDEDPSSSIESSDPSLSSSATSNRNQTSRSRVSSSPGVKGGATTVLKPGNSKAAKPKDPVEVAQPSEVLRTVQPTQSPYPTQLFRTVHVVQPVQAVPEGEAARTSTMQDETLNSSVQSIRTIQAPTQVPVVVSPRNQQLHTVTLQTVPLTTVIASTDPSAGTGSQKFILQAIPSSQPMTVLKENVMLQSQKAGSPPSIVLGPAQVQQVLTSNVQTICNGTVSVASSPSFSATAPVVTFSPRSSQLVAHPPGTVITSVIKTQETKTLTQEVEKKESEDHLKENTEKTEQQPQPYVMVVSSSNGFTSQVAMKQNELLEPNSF
# CRX, sequence (O43186 whole entry): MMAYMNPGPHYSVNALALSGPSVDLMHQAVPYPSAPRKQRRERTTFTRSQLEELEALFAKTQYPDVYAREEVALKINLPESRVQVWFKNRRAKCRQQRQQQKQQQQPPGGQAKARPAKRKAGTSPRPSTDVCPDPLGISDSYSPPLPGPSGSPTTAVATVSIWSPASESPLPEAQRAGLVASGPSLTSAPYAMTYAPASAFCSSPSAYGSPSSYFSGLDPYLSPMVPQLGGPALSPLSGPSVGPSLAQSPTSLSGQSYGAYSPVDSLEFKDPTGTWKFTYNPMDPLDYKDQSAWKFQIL
# ELF4, sequence (Q99607 whole entry): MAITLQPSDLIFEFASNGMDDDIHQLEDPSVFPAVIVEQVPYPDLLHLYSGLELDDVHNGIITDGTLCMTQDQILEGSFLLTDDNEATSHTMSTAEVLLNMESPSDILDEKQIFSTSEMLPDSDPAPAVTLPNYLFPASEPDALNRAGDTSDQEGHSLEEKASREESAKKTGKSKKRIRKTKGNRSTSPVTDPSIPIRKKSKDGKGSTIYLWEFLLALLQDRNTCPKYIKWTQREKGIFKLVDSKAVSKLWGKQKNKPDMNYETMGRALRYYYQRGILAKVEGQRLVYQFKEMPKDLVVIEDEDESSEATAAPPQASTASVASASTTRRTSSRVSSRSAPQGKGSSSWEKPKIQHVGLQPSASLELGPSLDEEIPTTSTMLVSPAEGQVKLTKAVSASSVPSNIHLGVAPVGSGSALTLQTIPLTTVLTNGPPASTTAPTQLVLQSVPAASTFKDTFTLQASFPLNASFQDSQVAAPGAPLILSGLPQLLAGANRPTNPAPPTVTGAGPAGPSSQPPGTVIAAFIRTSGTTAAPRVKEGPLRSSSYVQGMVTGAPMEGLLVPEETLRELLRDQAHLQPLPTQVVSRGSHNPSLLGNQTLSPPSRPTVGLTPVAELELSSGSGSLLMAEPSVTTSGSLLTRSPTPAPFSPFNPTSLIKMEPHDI
# ETV5, sequence (P41161 whole entry): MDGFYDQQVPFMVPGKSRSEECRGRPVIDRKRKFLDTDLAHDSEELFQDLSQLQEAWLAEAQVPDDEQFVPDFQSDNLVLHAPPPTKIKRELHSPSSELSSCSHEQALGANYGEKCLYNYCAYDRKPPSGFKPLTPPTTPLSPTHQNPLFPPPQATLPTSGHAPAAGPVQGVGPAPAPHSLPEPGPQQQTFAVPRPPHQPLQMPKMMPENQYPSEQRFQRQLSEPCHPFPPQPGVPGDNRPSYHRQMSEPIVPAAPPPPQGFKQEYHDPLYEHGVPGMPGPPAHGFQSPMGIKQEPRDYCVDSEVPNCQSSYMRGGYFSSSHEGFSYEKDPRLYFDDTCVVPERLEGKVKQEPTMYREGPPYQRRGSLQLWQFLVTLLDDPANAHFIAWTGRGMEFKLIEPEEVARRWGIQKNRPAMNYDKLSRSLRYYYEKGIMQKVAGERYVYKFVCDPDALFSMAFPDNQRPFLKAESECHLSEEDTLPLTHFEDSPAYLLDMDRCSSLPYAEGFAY
# HSF1, sequence (Q00613 whole entry): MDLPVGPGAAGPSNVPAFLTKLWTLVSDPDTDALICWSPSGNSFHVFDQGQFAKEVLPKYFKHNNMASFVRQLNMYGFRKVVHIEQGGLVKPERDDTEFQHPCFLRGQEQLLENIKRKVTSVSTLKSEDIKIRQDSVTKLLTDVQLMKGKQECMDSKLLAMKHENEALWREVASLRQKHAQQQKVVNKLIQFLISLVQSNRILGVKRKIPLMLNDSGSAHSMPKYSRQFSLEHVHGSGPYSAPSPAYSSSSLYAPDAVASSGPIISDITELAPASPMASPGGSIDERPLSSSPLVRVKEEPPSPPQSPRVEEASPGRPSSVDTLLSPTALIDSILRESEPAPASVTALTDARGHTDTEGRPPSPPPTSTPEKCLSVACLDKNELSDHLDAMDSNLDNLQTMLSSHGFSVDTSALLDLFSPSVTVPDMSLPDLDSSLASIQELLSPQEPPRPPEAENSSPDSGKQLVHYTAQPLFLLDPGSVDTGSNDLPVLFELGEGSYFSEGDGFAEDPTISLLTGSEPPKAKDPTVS
# ETV1, sequence (P50549 whole entry): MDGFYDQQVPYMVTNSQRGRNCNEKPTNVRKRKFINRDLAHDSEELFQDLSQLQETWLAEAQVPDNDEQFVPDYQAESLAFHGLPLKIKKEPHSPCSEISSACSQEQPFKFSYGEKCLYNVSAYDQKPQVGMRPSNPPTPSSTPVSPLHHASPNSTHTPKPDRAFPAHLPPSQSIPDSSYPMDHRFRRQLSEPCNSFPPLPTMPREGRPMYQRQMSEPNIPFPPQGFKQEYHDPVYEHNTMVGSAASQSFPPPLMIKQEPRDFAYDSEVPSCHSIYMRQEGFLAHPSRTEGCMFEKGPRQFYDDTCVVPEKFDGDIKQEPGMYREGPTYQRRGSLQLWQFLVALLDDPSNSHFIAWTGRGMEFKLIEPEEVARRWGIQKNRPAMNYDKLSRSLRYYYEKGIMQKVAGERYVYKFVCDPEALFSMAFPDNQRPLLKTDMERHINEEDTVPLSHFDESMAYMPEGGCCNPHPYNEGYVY
# SPIB, sequence (Q01892 whole entry): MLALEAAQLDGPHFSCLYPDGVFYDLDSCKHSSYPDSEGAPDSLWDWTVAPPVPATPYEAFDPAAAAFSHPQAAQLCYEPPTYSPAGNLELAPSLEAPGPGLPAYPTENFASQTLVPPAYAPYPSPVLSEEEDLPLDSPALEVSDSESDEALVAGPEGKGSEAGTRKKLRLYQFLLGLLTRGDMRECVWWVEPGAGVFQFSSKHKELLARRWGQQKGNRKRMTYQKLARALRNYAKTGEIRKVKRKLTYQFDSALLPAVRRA
sequence,measurement,setting,value
ATTGAT,binding signal,FLI1,"1.28 fold enrichment (6-mer frequency, TF over GST control)"
same,binding signal,ELK1,"1.35 fold enrichment (6-mer frequency, TF over GST control)"
same,binding signal,GABPA,"1.39 fold enrichment (6-mer frequency, TF over GST control)"
same,binding signal,ERG,"1.33 fold enrichment (6-mer frequency, TF over GST control)"
same,binding signal,ELF1,"1.31 fold enrichment (6-mer frequency, TF over GST control)"
same,binding signal,EHF,"1.17 fold enrichment (6-mer frequency, TF over GST control)"
same,binding signal,SPI1,"1.24 fold enrichment (6-mer frequency, TF over GST control)"
same,binding signal,SPIB,"1.16 fold enrichment (6-mer frequency, TF over GST control)"
same,binding signal,ELK3,"1.33 fold enrichment (6-mer frequency, TF over GST control)"
same,binding signal,FEV,"1.25 fold enrichment (6-mer frequency, TF over GST control)"
same,binding signal,ETV5,"1.2 fold enrichment (6-mer frequency, TF over GST control)"
same,binding signal,HSF1,"1.37 fold enrichment (6-mer frequency, TF over GST control)"
same,binding signal,SPIC,"1.42 fold enrichment (6-mer frequency, TF over GST control)"
same,binding signal,ELF4,"1.32 fold enrichment (6-mer frequency, TF over GST control)"
same,binding signal,ELK4,"1.38 fold enrichment (6-mer frequency, TF over GST control)"
same,binding signal,ETV2,"1.3 fold enrichment (6-mer frequency, TF over GST control)"
same,binding signal,ELF3,"1.22 fold enrichment (6-mer frequency, TF over GST control)"
same,binding signal,CRX,"1.46 fold enrichment (6-mer frequency, TF over GST control)"
same,binding signal,ETV1,"1.39 fold enrichment (6-mer frequency, TF over GST control)"
